HepG2 tox: counter-screen for TGF-b inhibitors: cytotoxicity in HepG2 cells; AID 588856; Potency, µM (titrated, usually from 46.1 µM), inactives show at the top dose activity change, negative = cytotoxicity, hits mostly cytotoxic; 410,000 compounds, 0.76% hits; HepG2 CAGA-GFP viability, ATP luminescence, 18 h; note: potency is the fitted concentration of half-maximal effect
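HepG2 CAGA-GFP cells (1000/well, DMEM with 1% FBS) received compound, then TGF-beta at 500 pg/mL final, and were incubated 18 hours at 37 degrees C. Viability was read by CellTiter-Glo luminescence. Media-only wells were set as complete cell-killing and DMSO as no toxicity.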
DT40 TDP1 no CPT: qHTS for Inhibitors of human tyrosyl-DNA phosphodiesterase 1 (TDP1): qHTS in cells in absence of CPT; Potency, µM (top dose mostly 46.2 µM), for inactives: at the top dose activity change, negative = growth inhibition, actives largely listed as inhibitors; 420,000 compounds, 15% hits; DT40 Tdp1-/- hTDP1 cells, no CPT, ATP luminescence, 48 h; AID 686978, 2013; note: potency is the fitted concentration of half-maximal effect; % is set by controls: 0 for no effect and ±100 for the full control effect; nearly all actives have a fitted effect of over 55% in size
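A cellular qHTS used chicken DT40 cells lacking endogenous Tdp1 but carrying stably transfected human TDP1. Compounds were applied without camptothecin, and cell growth kinetics were judged by ATP-dependent luminescence after ≥48 hr.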
TGFb SMAD3 inh: TGF-b pathway inhibition | HepG2 CAGA-GFP TGF-b/SMAD3 reporter, GFP fluorescence, 18 h; TGF-beta stimulated, 500 pg/mL final | Potency, µM (highest dose often 46.1 µM), inactives show top-dose activity, negative = inhibition, usual class: inhibitors | 410,000 compounds, 1.2% hits | AID 588855; note: potency is the fitted concentration of half-maximal effect; % is set by controls: 0 for no effect and ±100 for the full control effect; nearly all actives have a fitted effect of over 65% in size
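Per well, imaged GFP fluorescence of HEPG2 CAGA-GFP cells gives the signal; cells get compound, then TGF-beta (500 pg/mL final), 18 h at 37 degrees C; %Activity versus -TGF-beta and +DMSO controls.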
DT40 TDP1 CPT: growth inhibition of DT40 Tdp1-/-;hTDP1 cells with camptothecin (screen for TDP1 inhibitors); Potency, µM (titrated, usually from 46.2 µM), for inactives: top-dose activity change, negative = growth inhibition, usual class: inhibitors; AID 686979; 420,000 compounds, 12% hits; chicken DT40 Tdp1-/-;hTDP1 cells + 20 nM CPT, ATP luminescence, 48 h; note: potency is the fitted concentration of half-maximal effect; % is set by controls: 0 for no effect and ±100 for the full control effect; nearly all actives have a fitted effect of over 55% in size
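Chicken DT40 Tdp1-/- cells complemented with human TDP1, 400 cells/well, exposed to compounds plus 20 nM camptothecin for at least 48 h at 37 C; viability read as ATP content by CellTiter-Glo luminescence.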
IL1B secr inh: blocks inflammasome-driven IL-1 beta release. THP-1 LPS/ATP IL-1B secretion, AlphaLISA, 16 h; stronger effect = lower value. activity change, % at 57.5 µM. 360,000 compounds, 4.7% hits. AID 743279; in the data active = activity change below about -50%; inconclusive = mostly about -30% to -49%; note: % is set by controls: 0 for no effect and ±100 for the full control effect
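Secreted IL-1B measured by AlphaLISA bead assay after 16 h compound exposure of THP-1 cells; compounds (final up to 57.5 uM) added 1 h before LPS (250 ng/mL) and ATP (1.25 mM) stimulation; lower signal means less secretion.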
TDP1 block: TDP1 (human) enzyme inhibition; Q9NUW8; recombinant TDP1, AlphaScreen DNA substrate cleavage; Potency, µM (top dose mostly 130 µM), for the others: at the top dose activity change, negative = inhibition, most hits filed as inhibitors; 350,000 compounds, 0.28% hits; AID 485290; note: potency is the fitted concentration of half-maximal effect; % is set by controls: 0 for no effect and ±100 for the full control effect; nearly all actives have a fitted effect of over 40% in size
Target sequence (Q9NUW8 whole entry, looked up): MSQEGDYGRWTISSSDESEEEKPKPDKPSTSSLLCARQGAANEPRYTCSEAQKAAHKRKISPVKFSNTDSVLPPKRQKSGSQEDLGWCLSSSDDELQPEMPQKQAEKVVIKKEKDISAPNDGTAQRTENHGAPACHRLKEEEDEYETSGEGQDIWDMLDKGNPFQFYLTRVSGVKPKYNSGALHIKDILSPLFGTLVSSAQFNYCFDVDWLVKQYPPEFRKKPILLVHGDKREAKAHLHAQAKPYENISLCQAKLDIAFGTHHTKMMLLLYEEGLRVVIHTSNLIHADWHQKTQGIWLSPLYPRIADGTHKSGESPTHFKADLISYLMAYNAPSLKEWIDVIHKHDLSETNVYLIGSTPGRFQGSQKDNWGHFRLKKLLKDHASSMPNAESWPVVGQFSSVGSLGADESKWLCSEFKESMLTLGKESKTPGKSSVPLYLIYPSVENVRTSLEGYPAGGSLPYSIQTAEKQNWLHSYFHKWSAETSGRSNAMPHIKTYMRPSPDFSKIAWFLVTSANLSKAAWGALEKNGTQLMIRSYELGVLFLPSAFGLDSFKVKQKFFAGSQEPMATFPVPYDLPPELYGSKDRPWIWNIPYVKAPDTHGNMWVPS
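Here, a 5' biotin and 3' phosphotyrosine-FITC DNA oligonucleotide reports Tdp1 activity: intact substrate bridges AlphaScreen beads, while cleavage leaves a 3' phosphate and drops signal. All incubations at room temperature.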
* = called active by the depositor; ? = inconclusive; . = no result shown; [ ] = dose if it differs, or a comment. The list is not random: actives were taken first. Their share in the collection is about 18%. Unless noted, calls come from the whole dose curve; as a rule, active = well fitted curve in the direction sought with a large enough effect; inconclusive = small, poorly fitted or top-dose-only effect, or another doubt; inactive = no such curve, though single readings can be large; an effect the other way counts as inactive or inconclusive.

SMILES	HepG2 tox	DT40 TDP1 no CPT	TGFb SMAD3 inh	DT40 TDP1 CPT	IL1B secr inh	TDP1 block
CCOC(=O)C(C)On1c(-c2ccccc2)nc2ccc([N+](=O)[O-])cc21 (configuration not stated)	-15.7%	18.4µM*	-3.1%	?	-15.3	7.0%
COc1ccc(NC(=O)C(=O)NCCC2CCCCN2S(=O)(=O)c2ccc(F)cc2)cc1 (configuration not stated)	4.1%	10.3µM*	-17.0%	20.6µM*	-7.4	.
CCOC(=O)CN[C@@H](C(=O)N1CC[C@H]1C(=O)NCc1ccc(/C(N)=N/O)cc1)C1CCCCC1	.	4.3%	.	-2.7%	.	.
O=C(OCn1nnc2ccccc2c1=O)C1COc2ccccc2O1 (configuration not stated)	0.2%	1.5%	-2.0%	-16.5%	-3.6	-2.6%
CCOC(=O)c1cc(-c2csc(COc3ccccc3)n2)on1	-41.0%	-15.2%	-24.0%	-5.3%	15.8	-5.1%
COC(=O)[C@@]1(Cc2ccc(OC)cc2)[C@H]2c3cc(C(=O)N(C)C)n(Cc4ccc(Cl)c(C(F)(F)F)c4)c3C[C@H]2CN1C(=O)c1ccccc1	.	.	.	.	.	14.1%
COc1cc(/C=C2\SC(N3CCc4ccccc4C3)=NC2=O)cc(OC)c1OC	-2.1%	16.4µM*	9.9%	20.6µM*	-67.5*	3.4%
CC1(C(=O)NS(=O)(=O)c2ccc(C#N)cc2)CCN1C(=O)c1cccc2ccccc12 (configuration not stated)	1.0%	-2.8%	20.6%	5.4%	35.8	.
Cc1ccc(-n2nc3ccc(NC(=O)c4cccc([N+](=O)[O-])c4C)cc3n2)cc1	-30.9%	?	?	-4.9%	34.7	8.2%
CSc1ccccc1NC(=O)COC(=O)CSc1ccc(C)cc1	-8.9%	-2.0%	-3.6%	-2.4%	15.8	.
Cc1ccc(Cl)cc1NC(=O)C1CCN(c2nnc(C)c3c(C)n(-c4ccccc4)nc23)CC1	4.4%	10.3µM*	-22.4%	8.2µM*	.	2.8%
CC(C)OCCCNC(=O)CN1C(=O)c2ccccc2Sc2ncccc21	-0.4%	-15.6%	8.8%	-5.4%	.	0.0%
COc1ccc(CCNc2oc(-c3ccc(C)cc3)nc2C#N)cc1OC	-20.3%	?	-1.4%	?	70.4	9.8%
NC1=NC2(CCCCC2)N(c2cccc(Cl)c2)C(N)=N1	-32.4%	0.461µM*	-13.2%	10.3µM*	-11.8	3.9%
CCN(CCCNC(=O)CSc1cc(=O)n(CC)c2ccccc12)c1ccccc1	-56.8%	?	?	?	.	6.9%
O=C(Nc1ccccc1[N+](=O)[O-])c1cc(S(=O)(=O)Nc2ccccn2)ccc1Cl	-0.6%	-20.3%	-16.4%	-15.7%	44.0	1.4%
Cc1ccc(S(=O)(=O)C(CNC(=O)c2ccc(C(F)(F)F)cc2)c2ccco2)cc1 (configuration not stated)	-24.4%	?	?	?	.	0.0%
COc1ccc(OC)c(NC(=O)C2CC(/C=C/c3ccccc3)=NO2)c1 (configuration not stated)	-26.1%	-22.9%	0.6%	1.2%	6.0	.
COc1ccc([N+](=O)[O-])cc1NC(=O)C(C)OC(=O)CN1C(=O)C2CC=CCC2C1=O (configuration not stated)	0.1%	-18.5%	-3.1%	7.9%	-62.9*	-3.1%
COC(=O)c1[nH]c2ccc(C)cc2c1NC(=O)CN1CCN(c2ccccc2)CC1	-19.9%	23.1µM*	-7.9%	16.4µM*	-23.4	11.9%
Cc1cc(NC(=O)/C=C/c2cccc(Cl)c2)n(-c2nc3ccccc3[nH]2)n1	-25.1%	11.6µM*	0.4%	-91.9%	26.5	2.6%
CN(C(=O)COC(=O)c1cc[n+]([O-])cc1)c1ccccc1	2.5%	22.4%	-8.6%	-3.0%	33.3	2.7%
CC(C)=CCc1c2c(c3occ(-c4ccc(O)c(O)c4)c(=O)c3c1O)C=CC(C)(C)O2	8.91µM*	1.46µM*	10µM*	1.3µM*	-61.6*	9.0%[56.1 µM]
O=[N+]([O-])c1ccc2nc(-c3ccc(Cl)cc3)n(OCc3ccccc3)c2c1	4.2%	?	-2.7%	-12.3%	-8.1	1.9%
O=C(NCCN1CCN(c2cccc(Cl)c2)CC1)c1ccc(CSc2nc3ccncc3[nH]2)cc1	-14.8%	?	?	?	-63.0*	4.9%
SMILES	HepG2 tox	DT40 TDP1 no CPT	TGFb SMAD3 inh	DT40 TDP1 CPT	IL1B secr inh	TDP1 block
COc1ccccc1N1CCN(C(=O)CCN2C(=O)c3cccc4cccc(c34)C2=O)CC1	-1.2%	?	8.8%	?	7.0	-5.1%
CCN(CC)S(=O)(=O)c1ccc(C(=O)NNC(=O)c2csc(N3CCOCC3)n2)cc1	-20.7%	-19.2%	-0.1%	-3.4%	6.2	7.0%
CCN(CC)C(=O)C1=C(C)N(Cc2ccc(F)cc2)C(=O)C(CC(=O)NCc2ccco2)C1 (configuration not stated)	-2.8%	-26.1%	4.1%	-15.7%	-4.7	.
COc1ccccc1-c1c(C)nn2c(N)c(-c3ccccc3)cnc12	-23.1%	5.8µM*	?	6.51µM*	-74.0*	.
COCCNC(=O)c1ccc2c(=O)n(CCOC)c(SCC(=O)c3c[nH]c4ccccc34)nc2c1	-10.2%	13µM*	-26.7%	23.1µM*	.	-2.6%
O=C(Nc1cc([N+](=O)[O-])ccc1Cl)C(Sc1ccccc1)c1ccccc1 (configuration not stated)	-15.7%	?	-21.2%	?	-9.1	2.3%
CCc1ccc2nc(N(CCN(C)C)C(=O)c3ccc4ccccc4c3)sc2c1	-8.3%	-17.7%	0.0%	?	-53.5*	11.4%
COc1ccc(Cl)cc1S(=O)(=O)NC(C)C(=O)NCCCn1ccnc1 (configuration not stated)	10.0%	-15.2%	17.0%	-3.0%	6.9	-2.1%
NS(=O)(=O)c1ccc(Cl)c(C(=O)Nc2ccccc2[N+](=O)[O-])c1	-2.7%	-5.0%	11.0%	2.6%	-56.3*	3.0%
Cc1cccc(C2CC(c3ccccc3)=NN2c2ccc(S(N)(=O)=O)cc2)c1 (configuration not stated)	11.2µM*	?	?	?	-22.4	.
CCN1C(=O)C(CC(=O)NCCc2ccccc2)N(NC(=O)c2ccc(Br)cc2)C1=S (configuration not stated)	-30.0%	20.6µM*	-26.0%	?	-12.5	.
CC(C)(C)OC(=O)C[C@@H]1C/C=C\C[C@H](CC(=O)NCCO)C(=O)NC[C@@H](c2ccccc2)OC1=O	6.0%	-18.3%	4.2%	-9.0%	16.8	1.7%
CN(C)C1CCC(CC2CCc3ccccc32)CC1 (configuration not stated)	12.2%	?	-19.7%	?	.	.
COc1ccc(-c2nc3cc(C(C)C)ccc3o2)cc1NC(=O)COc1ccc(C)cc1C	-2.7%	?	-4.3%	6.51µM*	.	4.2%
